“And” between values parts separate entries of the source, which are not always exact repeats. Identical values can stand only once. Records with an inconclusive call do not appear. A structure can be active in one record and inactive in another. The source made the active and inactive calls. Unless noted, the call rests on the fitted dose curve; in most records, active means well fitted curve in the direction sought with a large enough effect in the repeat runs; inconclusive means weak or mixed curves; inactive means no such curve, though single readings can be large; an effect the other way counts as inactive or inconclusive.

The text below walks through data of PubChem BioAssay (Tox21).

Experiment [1] deals with Luciferin 4-monooxygenase (Photinus pyralis) (UniProt P08659). Briefly: qHTS assay to identify small molecule inhibitors of firefly luciferase (AID 1224835). Further: nearly all actives have a fitted effect of over 25% in size. Put shortly:
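Quantitative HTS format; KM concentrations of both substrates. Purified P. pyralis FLuc activity quantified from luminescence images.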
For orientation: qHTS replaces the single test concentration by a dilution series.

Experiment [2] deals with Nuclear receptor subfamily 1 group I member 3 (Homo sapiens) (UniProt Q14994). Briefly: qHTS assay to identify small molecule antagonists of the constitutive androstane receptor (CAR) signaling pathway (AID 1224838). Further: nearly all actives have a fitted effect of over 40% in size. The gist of the method:
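HepG2 cells stably carrying hCAR and a CYP2B6-2.2kb luciferase reporter, seeded 4 hrs before compound (15 concentrations). Stimulated with 50 nM CITCO for 24 hr at 37 C. ONE-Glo luminescence read after 30 min at room temperature.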

Experiment [3] has the same target. As to the kind of experiment: qHTS assay to identify small molecule agonists of the constitutive androstane receptor (CAR) signaling pathway (AID 1224839). Further: nearly all actives have a fitted effect of over 15% in size. The gist of the method:
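Readout: firefly luciferase luminescence via ONE-Glo. System: HepG2 double-stable for hCAR and CYP2B6-2.2kb. Conditions: 15-point compound titration, PK11195 at 0.75 uM final, 24 h incubation.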

Experiment [4] can be described thus: qHTS assay to identify small molecule agonists of the hypoxia (HIF-1) signaling pathway - cell viability counter screen (AID 1224844; calls by dose curve; further: nearly all actives have a fitted effect of over 50% in size). Put shortly:
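HRE-bla ME-180 cells, 2,000/well in 0.5% dialyzed FBS medium, treated 17 h at 37C with compounds. Viability read in the same wells as the bla reporter, by CellTiter-Glo luminescence after 30 min at room temperature.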

Experiment [5] in a line: qHTS assay to identify small molecule antagonists of the estrogen related receptor signaling pathway with the pleiotropic PPARgamma coactivator (PGC) from Tox21 10K library - cell viability counter screen (AID 1224840; active means well fitted cell-killing curve with a large enough effect in the repeat runs, not every such curve was filed as active; further: nearly all actives have a fitted effect of over 40% in size). The gist of the method: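 PGC/ERR cells (2,000/well) plated 6 h, then compound-treated for 17.5 h at 37 C. Viability measured by CellTiter-Fluor fluorescence after 30 min at 37 C, multiplexed with the pathway assay.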

Experiment [6] has as its target Thyrotropin receptor (Homo sapiens) (UniProt P16473). Briefly: qHTS assay to identify small molecule agonists of the thyroid stimulating hormone receptor (TSHR) signaling pathway (AID 1224843; calls by dose curve; further: nearly all actives have a fitted effect of over 45% in size). Put shortly:
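Cell line HEK293 with TSHR; density 800/well. Exposure 30 min RT. Readout HTRF cAMP (cAMP-d2/anti-cAMP-cryptate), 1 h RT before reading.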

Experiment [7] in a line: qHTS assay to identify small molecule antagonists of the estrogen related receptor signaling pathway with the pleiotropic PPARgamma coactivator (PGC) from Tox21 10K library (AID 1224841; call rule not given here; further: actives are mostly falling curves and most rising ones were filed inactive; nearly all actives have a fitted effect of over 50% in size). The gist of the method: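 PGC/ERR cell line, 2,000 cells/well, pre-incubated 6 hours at 37 C, then exposed to compounds for 18 hours at 37 C; luciferase read with One-Glo luminescence after 30 min at room temperature.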

Experiment [8] in a line: qHTS assay to identify small molecule agonists of the estrogen related receptor signaling pathway with the pleiotropic PPARgamma coactivator (PGC) from Tox21 10K library (AID 1224842). Further: nearly all actives have a fitted effect of over 15% in size. The gist of the method: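 PGC/ERR reporter cells (NTP line) were seeded 2,000 per well, rested 6 h at 37 C/5% CO2, then pin-dosed with compounds in DMSO for 18 h at 37 C; luciferase read by One-Glo luminescence after 30 min at room temperature.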

The nature of experiment [9]: qHTS assay to identify small molecule agonists of the constitutive androstane receptor (CAR) signaling pathway - cell viability counter screen (AID 1224836). Further: nearly all actives have a fitted effect of over 45% in size. The gist of the method:
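Double-stable HepG2 hepatoma cells (hCAR plus CYP2B6-2.2kb) are treated for 23 h at 37 C with test compounds in 15-point concentration series. PK11195 at 0.75 uM final is co-added. Cell viability is quantified by CellTiter-Fluor.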

Experiment [10] is described as follows: qHTS assay to identify small molecule antagonists of the constitutive androstane receptor (CAR) signaling pathway - cell viability counter screen (AID 1224837). Further: nearly all actives have a fitted effect of over 45% in size. The gist of the method: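 HepG2 cells stably carrying hCAR and CYP2B6-2.2kb reporter, stimulated with 50 nM CITCO and compounds at 15 concentrations for 23 h at 37 C. Viability measured by CellTiter-Fluor fluorescence.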
On the % scale 0 is the no-effect control and ±100 the full control effect; potency means the concentration at half of the fitted maximal effect.

Nuclear receptor subfamily 1 group I member 3 (Homo sapiens), sequence (Q14994 whole entry, looked up): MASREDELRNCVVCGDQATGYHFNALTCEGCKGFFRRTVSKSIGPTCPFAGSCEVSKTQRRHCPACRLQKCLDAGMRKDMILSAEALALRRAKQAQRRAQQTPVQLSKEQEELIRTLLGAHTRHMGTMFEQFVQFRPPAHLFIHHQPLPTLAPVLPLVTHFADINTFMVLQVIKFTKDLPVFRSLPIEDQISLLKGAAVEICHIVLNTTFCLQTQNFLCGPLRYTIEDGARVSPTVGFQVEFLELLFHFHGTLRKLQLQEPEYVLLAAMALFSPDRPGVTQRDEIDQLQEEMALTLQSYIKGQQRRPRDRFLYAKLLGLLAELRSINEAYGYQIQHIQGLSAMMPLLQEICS
Thyrotropin receptor (Homo sapiens), sequence (P16473 whole entry, looked up): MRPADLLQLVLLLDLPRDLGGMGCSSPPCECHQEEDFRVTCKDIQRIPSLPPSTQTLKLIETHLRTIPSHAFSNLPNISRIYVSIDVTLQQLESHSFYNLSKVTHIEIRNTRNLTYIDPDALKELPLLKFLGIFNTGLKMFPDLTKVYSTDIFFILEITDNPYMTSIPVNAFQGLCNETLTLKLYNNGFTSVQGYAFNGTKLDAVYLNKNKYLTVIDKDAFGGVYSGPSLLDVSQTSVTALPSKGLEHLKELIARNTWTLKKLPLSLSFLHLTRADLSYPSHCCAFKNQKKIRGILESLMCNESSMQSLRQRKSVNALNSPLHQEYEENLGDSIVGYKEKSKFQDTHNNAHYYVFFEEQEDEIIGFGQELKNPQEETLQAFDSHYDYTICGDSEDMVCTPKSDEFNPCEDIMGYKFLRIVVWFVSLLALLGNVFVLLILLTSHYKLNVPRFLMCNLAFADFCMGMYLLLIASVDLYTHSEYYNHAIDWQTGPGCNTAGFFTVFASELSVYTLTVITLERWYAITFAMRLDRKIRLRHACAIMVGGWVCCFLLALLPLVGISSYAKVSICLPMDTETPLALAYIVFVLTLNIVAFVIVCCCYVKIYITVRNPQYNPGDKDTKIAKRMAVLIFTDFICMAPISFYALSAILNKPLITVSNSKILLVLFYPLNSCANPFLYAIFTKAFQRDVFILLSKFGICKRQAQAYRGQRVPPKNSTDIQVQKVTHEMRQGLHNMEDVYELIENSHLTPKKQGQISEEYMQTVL
Luciferin 4-monooxygenase (Photinus pyralis), sequence (P08659 whole entry, looked up): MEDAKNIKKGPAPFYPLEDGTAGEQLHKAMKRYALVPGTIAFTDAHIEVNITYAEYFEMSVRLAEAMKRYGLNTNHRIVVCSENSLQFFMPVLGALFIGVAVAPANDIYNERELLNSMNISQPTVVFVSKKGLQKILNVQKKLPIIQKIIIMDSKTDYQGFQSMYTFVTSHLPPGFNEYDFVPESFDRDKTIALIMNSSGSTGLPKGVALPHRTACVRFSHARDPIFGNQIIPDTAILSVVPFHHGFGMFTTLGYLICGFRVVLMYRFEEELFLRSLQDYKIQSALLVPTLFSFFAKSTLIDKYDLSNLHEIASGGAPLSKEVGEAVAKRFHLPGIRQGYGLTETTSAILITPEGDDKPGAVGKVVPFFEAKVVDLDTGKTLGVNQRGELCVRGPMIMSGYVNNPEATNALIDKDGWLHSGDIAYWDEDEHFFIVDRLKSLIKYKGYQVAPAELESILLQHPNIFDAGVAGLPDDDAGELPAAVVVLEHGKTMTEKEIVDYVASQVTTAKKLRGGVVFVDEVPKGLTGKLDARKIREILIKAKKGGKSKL

Take `CCCCCCCCCCCC[N+](C)(C)C`: the Potency result in experiment [1], in experiment [2], in [3] and in experiment [4] was “inactive” in each case.
For `CNCCC(Oc1ccc(C(F)(F)F)cc1)c1ccccc1` (stereo not given), the Potency in [2] was 29.8 µM (active); in experiment [5] it was 67.7 µM (active) and 29.8 µM (active). Also, the Potency entry in [6] is “inactive”.
As for `Cc1cc(OCCOCC[N+](C)(C)Cc2ccccc2)ccc1C(C)(C)CC(C)(C)C`, the Potency entry in [1], in experiment [2], in experiment [3] and in experiment [8] was “inactive” each time. Moreover, the Potency is 48.3 µM (active) in experiment [5]; 30.5 µM (active) and 7.5 µM (active) in experiment [7]; 27.1 µM (active) and 15 µM (active) in experiment [6]; 24.4 µM (active) and 23.9 µM (active) in [4].
For the molecule `Oc1c(Cl)cc(Cl)cc1Sc1cc(Cl)cc(Cl)c1O`, the Potency result in experiment [1], in experiment [9], in [3], in [8] and in experiment [6] was “inactive” in each case. Further, in [4], the Potency is 19.5 µM (active) and 24.5 µM (active) and inactive.
On to `CN(C)c1ccc(C(=C2C=CC(=[N+](C)C)C=C2)c2ccccc2)cc1`, for which the Potency was 11.9 µM (active) [middle of 4 runs] in [9]; 4.73 µM (active) [middle of 4 runs] in experiment [2]; 3.44 µM (active) and 6.68 µM (active) and 4.73 µM (active) in [5]; 11 µM (active) and 5.35 µM (active) in experiment [4]. Besides, the Potency entry in experiment [3] and in [8] was “inactive” throughout.
Take `Nc1nc(=S)c2[nH]cnc2[nH]1`: the Potency entry in experiment [1], in [3], in [5] and in experiment [6] was “inactive” throughout. Also, the Potency in [10] was 11.9 µM (active) and 4.86 µM (active); in experiment [2] it was 5.96 µM (active) and 1.93 µM (active) and 2.37 µM (active).
Turning to `O`, the Potency result in experiment [9], in [10], in experiment [5], in experiment [6] and in experiment [4] was “inactive” each time.
`NC12CC3CC(CC(C3)C1)C2`: the Potency entry in [1], in experiment [9], in [10], in experiment [5] and in [4] was “inactive” each time.
In the case of `COC(=O)/C=C/c1ccccc1`, the Potency entry in experiment [9], in [10], in experiment [3], in [5], in experiment [6] and in [4] was “inactive” each time.
Regarding `CC(C)(C)NC(=O)[C@@H]1CN(Cc2cccnc2)CCN1C[C@@H](O)C[C@@H](Cc1ccccc1)C(=O)N[C@H]1c2ccccc2C[C@H]1O`, the Potency result in [9], in experiment [10], in [5] and in experiment [4] was “inactive” in each case.
Consider `O=C(O[C@@H]1Cc2c(O)cc(O)cc2O[C@@H]1c1cc(O)c(O)c(O)c1)c1cc(O)c(O)c(O)c1`, for which the Potency in [1] was 25.3 µM (active) and 38.5 µM (active). The Potency result in experiment [3] and in experiment [4] was “inactive” in each case.
With `Nc1ccc2cc3ccccc3cc2c1`, the Potency in experiment [1] was 20.4 µM (active) and 17.8 µM (active); in experiment [3], 27.8 µM (active) and 48.6 µM (active). For the same molecule, the Potency result in experiment [5], in experiment [6] and in experiment [4] was “inactive” throughout.
In the case of `COc1ccc(CCN(C)CCCC(C#N)(c2ccc(OC)c(OC)c2)C(C)C)cc1OC` (stereo not given), the Potency in [9] is 48.5 µM (active). Also, the Potency result in experiment [5] and in [4] was “inactive” in each case.
Turning to `O=C1OC2(c3ccc(O)cc3Oc3cc(O)ccc32)c2ccccc21`, the Potency result in experiment [1], in experiment [6] and in [4] was “inactive” in each case.
As for `Nc1cc(S(=O)(=O)O)cc2cc(S(=O)(=O)O)cc(O)c12`, the Potency in experiment [1] was 31.7 µM (active); in experiment [4] it was “inactive and 4.9 µM (active)”. In addition, the Potency entry in [9] and in experiment [10] was “inactive” throughout.
As for `CCC[C@H](N[C@@H](C)C(=O)N1[C@H](C(=O)O)C[C@@H]2CCCC[C@@H]21)C(=O)OCC`, the Potency result in experiment [1], in experiment [9], in experiment [10], in experiment [5], in [6] and in experiment [4] was “inactive” in each case.
In the case of `CCCOC(=O)c1cc(O)c(O)c(O)c1`, the Potency entry in experiment [9], in experiment [10], in experiment [2], in experiment [7], in [6] and in experiment [4] was “inactive” in each case. The Potency result in experiment [3] was “inactive and 19.3 µM (active)”; in experiment [8], 4.31 µM (active).
